Reference: publication PMC4336329 (PLoS ONE, 2015)
The campaign covered roughly 310,000 compounds. About 14,000 (4.5%) showed an effect of 50% or more. Effects have a minus sign here. Many of the other results were omitted from the sample, so strong results are more common in it than they were.

Target: human ether-à-go-go-related gene (hERG) potassium channel (human, UniProt Q12809)
Assay: primary screen, population patch clamp on CHO cells stably expressing hERG; higher = less effect of the substance
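Note: peak tail current of the secondary pulse compared with the same well before compound.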

Sequence of human ether-à-go-go-related gene (hERG) potassium channel (Q12809 whole entry, looked up): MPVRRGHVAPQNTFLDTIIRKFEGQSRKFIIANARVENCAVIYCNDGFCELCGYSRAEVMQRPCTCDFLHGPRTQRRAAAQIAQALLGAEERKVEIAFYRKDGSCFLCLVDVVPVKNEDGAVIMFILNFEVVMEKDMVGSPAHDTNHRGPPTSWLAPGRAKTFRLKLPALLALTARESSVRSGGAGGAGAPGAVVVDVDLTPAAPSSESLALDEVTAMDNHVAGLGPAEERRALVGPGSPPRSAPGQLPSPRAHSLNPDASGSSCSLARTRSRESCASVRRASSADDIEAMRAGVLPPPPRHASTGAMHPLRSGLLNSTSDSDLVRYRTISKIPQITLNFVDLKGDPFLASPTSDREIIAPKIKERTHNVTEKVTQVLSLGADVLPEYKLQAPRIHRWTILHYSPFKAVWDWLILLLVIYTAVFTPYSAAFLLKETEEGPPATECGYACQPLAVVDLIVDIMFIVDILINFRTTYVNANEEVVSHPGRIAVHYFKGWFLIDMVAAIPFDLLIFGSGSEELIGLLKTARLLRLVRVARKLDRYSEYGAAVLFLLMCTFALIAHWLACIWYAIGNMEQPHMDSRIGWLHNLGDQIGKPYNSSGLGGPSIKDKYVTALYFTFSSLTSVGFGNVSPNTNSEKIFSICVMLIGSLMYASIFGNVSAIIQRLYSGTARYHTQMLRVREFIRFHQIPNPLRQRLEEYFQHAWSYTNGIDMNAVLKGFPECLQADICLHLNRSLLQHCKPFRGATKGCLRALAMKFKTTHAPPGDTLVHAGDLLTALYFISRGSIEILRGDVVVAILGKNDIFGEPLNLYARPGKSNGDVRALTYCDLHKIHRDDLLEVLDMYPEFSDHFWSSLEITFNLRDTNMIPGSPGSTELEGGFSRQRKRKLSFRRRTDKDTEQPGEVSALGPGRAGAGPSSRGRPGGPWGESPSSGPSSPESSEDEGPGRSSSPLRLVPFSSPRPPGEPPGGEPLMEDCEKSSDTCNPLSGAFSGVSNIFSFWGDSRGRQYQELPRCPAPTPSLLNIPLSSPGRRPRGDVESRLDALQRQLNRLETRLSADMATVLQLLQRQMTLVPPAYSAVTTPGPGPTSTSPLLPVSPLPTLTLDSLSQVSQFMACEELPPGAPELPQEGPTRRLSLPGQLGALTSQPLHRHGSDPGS

SMILES | hERG current change (%, negative = inhibition) at 10uM [%]
O=C1CC2(CCN(S(=O)(=O)c3ccccc3)CC2)Oc2ccccc21 | -84.6
CCOC(=O)c1[nH]c2ccccc2c1NC(=O)COC | -4.53
Cc1nn(Cc2ccc(Cl)cc2)c2sc(C(=O)OCC(N)=O)cc12 | -52.1
Cc1cc(C)c(N=Cc2c(O)[nH]c(=O)[nH]c2=O)c(C)c1 | 11.6
CC(=O)OC[C@H]1O[C@@H](n2ccc(=O)[nH]c2=S)C(OC(C)=O)C1OC(C)=O (stereo partly shown) | -4.01
O=C(CCS(=O)(=O)c1ccc(Br)cc1)N1CCN(c2ccc(F)cc2)CC1 | -66.3
OCC1(CCc2ccccc2)CCN(Cc2cccn2-c2cccnc2)CC1 | -49.4
COc1ccc2c(C)cc(SC3CCOC3=O)nc2c1 (stereo not shown) | -0.712
COc1ccc(COc2cc(-c3cccc(OC)c3)nc3ccc(NC(=O)C(C)C)cc23)cc1 | 3.04
O=C(NCc1ccccc1F)C1CCCN(C(=O)Nc2ccccc2)C1 (stereo not shown) | 3.18
CCCCC[C@H]1CN(Cc2ccccc2)C(=O)[C@@H]1CC(=O)NCc1ccc(OC)cc1 | -56.4
CCCCOc1ccc(C(=O)N(CC)CC(=O)NCc2cccs2)cc1 | -19.1
CCOC(=O)n1c(=O)[nH]c2ccc(Br)cc21 | 2.18
COc1ccc(S(=O)(=O)NCC2CCCN(C(=O)c3ccccc3)C2)cc1 (stereo not shown) | 8.3
O=C(Nn1c(-c2ccccc2)nc2ccccc2c1=O)c1ccc([N+](=O)[O-])cc1 | -15.4
O=C(CSc1cn[nH]n1)Nc1ccccc1C(F)(F)F | 8.13
COc1ccc(-c2cc(C)nc(SCC(=O)c3cccc([N+](=O)[O-])c3)n2)cc1 | 0.439
CC(=O)c1cccc(NC(=O)CN(C)S(=O)(=O)c2ccccc2)c1 | -11.5
COc1cccc(C(=O)CSc2nnnn2C)c1 | 4.88
C/C=C(\C)CN1CCC(n2nccc2NC(=O)CCOc2ccccc2)CC1 | -31.5
CC(C)(C)c1ccc(C(=O)N2CCN(CCNC(=O)C(=O)NCc3ccccc3)CC2)cc1 | -57
CC(=O)NC1CC2CCCC(C1)N2Cc1ccc(C)cc1 (stereo not shown) | -30.5

SMILES | hERG current change (%, negative = inhibition) at 10uM [%]
CSc1cccc(NC(=O)C2CCN(C(=O)c3ccccc3C)CC2)c1 | -18.7
Cc1ccc(C)c(-n2c(SCC(=O)NCC3CCCO3)nnc2-c2ccoc2C)c1 (stereo not shown) | 6.82
NC(=O)C1CCN(C(=O)CN(c2ccc3c(c2)OCCO3)S(=O)(=O)c2ccccc2)CC1 | -18
COc1cccc(C2=NOC(C(=O)N3CCN(C(=O)c4ccco4)CC3)C2)c1 (stereo not shown) | -40.1
CC(C)Cc1ccc(C(C)C(=N)N)cc1.Cl (stereo not shown) | -6.14
CC1CN(C(=O)/C=C/c2ccccc2[N+](=O)[O-])CC(C)O1 (stereo not shown) | -4.44
COc1ccc(/C=C/C(=O)OCC(=O)Nc2c(C)cccc2C)cc1 | 12.5
CC(C)c1onc(C(=O)N2CCN(c3ccccc3)CC2)c1[N+](=O)[O-] | 14.1
CC1CN=C(NCc2ccc(F)cc2)S1 (stereo not shown) | -8.5
S=C1CCC(c2ccc(Cl)cc2)=NN1c1ccccc1 | 4.79
Cc1ccc(SCC(=O)Nc2ccc(N3CCOCC3)cc2)c(C)c1 | 10.5
N/C(=N\OC(=O)COc1ccccc1)c1ccccn1 | 13.6
CC1NC(=O)N(C)[C@@H]2NC(=O)N(C)C(c3ccc([N+](=O)[O-])cc3)[C@@H]12 (stereo partly shown) | 7.29
CCOc1ccccc1CN1CCN(C/C=C/c2ccc(OC)cc2)CC1CCO (stereo not shown) | -65
COc1ccc(CCN2CNc3c(c(=O)n(C)c(=O)n3C)C2)cc1 | -17.5
O=C(Nc1cc(C(F)(F)F)ccc1N1CCOCC1)c1cn2ccccc2n1 | -2.98
CC(=O)Nc1ccc(S(=O)(=O)N(C)CC(=O)OCC(=O)N2CCCCC2)cc1 | -1.43
CC(C)C(=O)Nc1c(-c2ccc(Cl)cc2)c(=O)c2ccccc2n1C | 20.9
CN(C)C(=O)NC(Nc1cccc([N+](=O)[O-])c1)C(Cl)(Cl)Cl (stereo not shown) | -27.1
Cc1c(Nc2nc(C(F)(F)F)nc3ccccc23)c(=O)n(-c2ccccc2)n1C | -1.37
COc1cc(/C=C2/C(=O)N(c3ccc([N+](=O)[O-])cc3)N=C2N2CCOCC2)ccc1O | -42.2
Cc1oc(-c2ccccc2)nc1CC(=O)O | 8.97

SMILES | hERG current change (%, negative = inhibition) at 10uM [%]
CN1CCN(C(=O)c2ccccc2-c2nc(-c3ccc(Cl)cc3)no2)CC1 | -65.6
Cc1ccc(S(=O)(=O)c2nc(-c3ccccc3)oc2N2CCC(C(N)=O)CC2)cc1 | -26.3
CCn1c(SCC(=O)Nc2cc(OC)c(OC)c(OC)c2)nnc1-c1cccs1 | -7.07
Cc1sc2c(c1C)C(c1cccs1)=NCC(=O)N2CC(=O)NCc1cccs1 | -56.2
CC(NC(=O)c1c(F)cccc1Cl)c1ccc(-n2ccnc2)cc1 (stereo not shown) | -27
COC(=O)c1cc(NC(=O)c2nccnc2C(=O)O)cc(C(=O)OC)c1 | 13.8
Cc1ccc([N+](=O)[O-])c(OCC(O)CNC(C)(C)C)c1.Cl (stereo not shown) | 3.01
COc1cc(OC)cc(C(=O)NCC2CCCN(C(=O)c3oc(C)cc3C)C2)c1 (stereo not shown) | -18.5
COc1ccc(C(C)=O)cc1COC(=O)c1ccc(S(=O)(=O)N(C)C)cc1 | -2.42
COc1ccc(S(=O)(=O)N2CCCCC2)cc1NC(=O)c1cc([N+](=O)[O-])ccc1N1CCOCC1 | -30.4
CCOC(=O)C(=O)Nc1nnc(CCc2ccccc2)s1 | 6.37
Cc1ccc2c(c1)nnn2C1CCN(CC(=O)Nc2ccccc2N2CCOCC2)CC1 | -69.8
Cc1cc(OCC(=O)NCC(O)c2ccccc2)c2c3c(c(=O)oc2c1)CCCC3 (stereo not shown) | 12.1
CCSc1nnc2n(-c3ccc(OC)cc3)c(=O)c3c4c(sc3n12)CCCC4 | -6.75
Clc1ccc(N2CCCCCC2)nn1 | 4.93
COc1ccc(COC(=O)C2CCN(S(=O)(=O)c3ccc(Cl)cc3)CC2)cc1 | 30
N#Cc1ccc(N2CCN(C(=O)c3cccc(F)c3)CC2)c(F)c1 | -66.8
O=C(c1ccccc1)c1ccccc1N/C=C/c1nnnn1-c1ccccc1 | 1.11
CC(C)Cc1nc(N2CCN(C(=O)C(C)C)CC2)c(C#N)c2c1CCC2 | -27.2
COc1ccc(Cl)cc1C(=O)NC(=S)Nc1ccccc1N1CCOCC1 | 10.2
CCN(CCCNC(=O)CCC(=O)N1CCOc2ccccc21)Cc1ccccc1 | -62.5
Cc1csc(Nc2ccccc2C(F)(F)F)n1 | 6.46

SMILES | hERG current change (%, negative = inhibition) at 10uM [%]
COc1ccccc1CCn1c(N)cc(=O)[nH]c1=O | 18.4
O=C(NCc1ccccc1)c1onc(CSc2ccccc2)c1C(=O)NCC1CC1 | -33.4
CC(c1ccccc1)N1C(=O)/C(=C/c2ccncc2)SC1=S (stereo not shown) | 3.24
Cc1ccc(C(=O)c2cc(C)sc2NC(=O)CN2CCN(C(=O)c3ccco3)CC2)cc1 | -11.7
COc1ccc(C2c3ccc4ccccc4c3Oc3ncn(CCCN(C)C)c(=N)c32)cc1 (stereo not shown) | -76.4
O=C(/C=C/c1ccccc1)NC1CC2CCCC(C1)N2Cc1ccccc1 (stereo not shown) | -69.7
CC(=O)Nc1ccc(S(=O)(=O)Nc2nc3ccccc3nc2Nc2cccc(S(N)(=O)=O)c2)cc1 | 10.3
O=C(CN1C(=O)NC2(CCCc3ccccc32)C1=O)N1CCc2ccccc2C1 (stereo not shown) | -17.3
Cc1ccc2nc3c(cc(C(=O)NCCc4ccccc4)c(=N)n3CCN3CCOCC3)c(=O)n2c1 | -76.7
COc1ccc(OCC(=O)N(Cc2ccc(C)o2)C2CCS(=O)(=O)C2)cc1 (stereo not shown) | -19.5
CCOC(=O)C1CSC(CC(=O)Nc2ccc(Cl)cc2)C(=O)N1 (stereo not shown) | -14.9
CSc1ccc(-c2nc(CSCC(=O)NCCCN3CCCC3=O)c(C)o2)cc1 | -14.4
C=CCOc1ccccc1CN1CCC(n2nccc2NC(=O)c2ccccc2)CC1 | -64.4
CC1CCCN(C(=O)COC(=O)c2cc([N+](=O)[O-])ccc2N2CCOCC2)C1 (stereo not shown) | -14.6
O=C(COC(=O)c1ccc2ncsc2c1)Nc1cccc(Cl)c1 | 2.07
O=C(Nc1nc2n(n1)C(c1ccccc1)CC(c1ccc(Cl)cc1)N2)c1ccco1 (stereo not shown) | -53.1
Cc1ccc2cc(C#N)c(N3CCN(C)CC3)nc2c1 | 2.75
Cc1ccc(Cn2c(=O)c3ccccc3n3c(CCC(=O)O)nnc23)cc1 | 10.9
COc1cccc(NC(=S)NCCCN2CCOCC2)c1 | 16.7
